These results are taken from PubChem BioAssay (NCI).

About 83,000 compounds went through this panel and 20% of them were active in at least one assay; those are over-represented in the sample as a whole.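 Negative percent growth values reflect cell death: -40 means 40% of the cells present at the start died, and -100 means all died.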 Values without a mark were called inactive. Calls of active or inactive are those of the source.

This assay relates to HCT-15 colon. In words: NCI-60 one-dose screen, 48 h (100 = growth as untreated, 0 = no growth, -100 = all killed). Conditions: 10 µM unless noted. As to the method: Growth inhibition of the HCT-15 human tumor cell line is measured as a screen for anti-cancer activity. Cells are grown in 96 well plates and exposed to the test compound for 48 hours. Compounds are tested at a single concentration, which is 10^-5 M for most compounds. The reported endpoint is percent growth (GI% or GIPRCNT), where numbers from 0 - 100% represent growth inhibition, and numbers from -100% - 0 represent cell death. For example, a value of 40 represents 60% growth inhibition. A value of 0 means no net growth occurred over the course of the experiment. A value of -40 indicates 40% of cells at the beginning of the experiment died by the end of the experiment. A value of -100 means all cells are dead at the end of the experiment.
NCI-60 Human Tumor Cell Lines Screen was performed using the standard one-dose NCI protocol, which is described in more detail at https://dtp.cancer.gov/discovery_development/nci-60/default.htm.
Compounds with GIPRCNT values below 10 were considered active. Activity score was based on GIPRCNT using the following formula: […]
Score is 0 for GIPRCNT values of 100 or above, 50 for GIPRCNT values of 0, and 100 for GIPRCNT values of -100.
As for `CNC(=O)c1cc(Oc2cccc3nc(Nc4ccc(Cl)c(F)c4)ccc23)ccn1`, the growth was 59.3%.
With `CCCC(=O)OCC1OC(n2cnc3c(=S)nc(N)[nH]c32)C(OC(=O)CCC)C1OC(=O)CCC` (stereo not given) the figure was 50.2%; with `NC(=O)c1n[nH]n2c1nc(=O)c1c3c(sc12)CCCC3`, 107%.
With `CC1(O)CCC(Nc2cc(-c3ccc(C(F)(F)F)cc3)c(C#N)c3nc4ccccc4n23)CC1` (stereo not given) the figure was 58.6%; with `COc1ccc(S(=O)(=O)N(C(C)=O)c2ccccc2/C=C/c2cc[n+]([O-])cc2)cc1`, 17.9%.
The result for `O=C(c1ccc(/C=C/c2n[nH]c3ccccc23)cc1)N1CCNCC1` reads 40.3%.
As for `Cc1cc(Nc2ncc(Cl)c(Nc3ccccc3S(=O)(=O)C(C)C)n2)c(OC(C)C)cc1C1CCNCC1`, the growth is -86.4% (active).
With `CC(C)[C@@H]1CC[C@]2(CO2)[C@@H]2C(=O)OCC(C(=O)O)=C[C@H]21` the figure was 0.806% (active); with `Cc1cnc(Nc2ccc(OCCN3CCCC3)cc2)nc1Nc1cccc(S(=O)(=O)NC(C)(C)C)c1`, 5.6% (active); with `CCc1nc2ccc(Cc3ccc(C(=O)NO)cc3)cc2c(=O)n1CCc1ccccc1`, -43.2% (active).
With `O=C(O)c1ccc(Nc2ncc3c(n2)-c2ccc(Cl)cc2C(c2c(F)cccc2F)=NC3)cc1` the figure was 50.5%.
The result for `COc1cnc2c(c1)C(=O)c1c-2n(CCCN2CCC(O)CC2)c(=O)c2cc(Cl)ccc12` reads -71.5% (active); that for `CNS(=O)(=O)Nc1nccc(Cc2c(C)c3ccc(Oc4ncccn4)cc3oc2=O)c1F`, 63.7%.
Consider `COc1cc2ncnc(Oc3cccc(NC(=O)Nc4cc(C(C)(C)C(F)(F)F)on4)c3)c2cc1OC`, for which the growth is 22.4%.
With `CC(C)Nc1cc(-c2c[nH]c(C(=O)N[C@H](CO)c3cccc(Cl)c3)c2)c(Cl)cn1` the figure was 25.1%.
The result for `COc1ccc(-c2cc3c(oc2=O)-c2ccccc2OC3OC(C)=O)cc1` (stereo not given) reads 86.2%.
The result for `Cc1csc(-c2nnc(Nc3ccc(Oc4ncccc4-c4ccnc(N)n4)cc3)c3ccccc23)c1` reads 37.6%; that for `COc1cc(Nc2c(C#N)cnc3cc(OCCCN4CCN(C)CC4)c(OC)cc23)c(Cl)cc1Cl`, 57.5%.
With `CC(C)(C)CC(C)(C)Nc1c(-c2c(O)c3ccccc3oc2=O)nc2c(Cl)cc(C(F)(F)F)cn12`, the growth was 107%.
The result for `CC[C@@H]1C(=O)N(C)c2cnc(Nc3ccc(C(=O)NC4CCC(N5CCN(CC6CC6)CC5)CC4)cc3OC)nc2N1C(C)C` (stereo not given in full) reads 2.76% (active); that for `COc1ccc2c(CCCCC(c3ccccc3)c3ccccc3)c3[n+](cc2c1OC)CCc1cc2c(cc1-3)OCO2`, -47% (active).
With `Cn1cc(-c2ccc(F)c(C(F)(F)F)c2)nc1C1CCN(c2ncnc3[nH]ncc23)CC1` the figure was 70%; with `COc1cc2cc(NCc3ccc(F)cc3)nc(C)c2cc1OC`, 50.9%; with `C/C(=C(/c1ccc(Cl)cc1)c1ccc(OCCN2CCCCCC2)cc1)c1ccccc1`, 20.3%.
With `COc1ccc(OC)c(NC2=C(SCCc3ccccc3)C(=O)c3ccccc3C2=O)c1` the figure was 64.2%.
For `CNC(=O)c1c(C)oc2cc(Oc3ncnc4cc(OC)c(OC)cc34)ccc12`, the growth is 109%.
The result for `COC1CCC(N2C(=O)CNc3ncc(-c4ccc(C(C)(C)O)nc4)nc32)CC1` (stereo not given) reads 10.1%.
With `Cc1ncc(-c2ccnc(Nc3ccc(S(C)(=O)=O)cc3)n2)n1C(C)C` the figure was 1.34% (active); with `C=CC(=O)Nc1cccc(Oc2nc(Nc3ccc(N4CCN(C)CC4)cc3)nc3ccsc23)c1`, -21.9% (active); with `Cc1c(Cn2c(C)nc3c(C(=O)O)cc(N4CCOCC4)cc32)cccc1C(F)(F)F`, 44.5%.
With `CN1CCN(c2ccc(OC(F)(F)F)c(Nc3ncc4c(n3)-c3c(c(C(N)=O)nn3CCO)CC4)c2)CC1` the figure was 10.7%.
With `COC(=O)Nc1nc2ccc(C(=O)c3ccc(N(C)C4COC4)cc3)cc2[nH]1`, the growth was 12.4%.
In the case of `Ic1ccccc1-c1ccccc1`, the growth was 112%.
For `Cc1nc(N)sc1-c1ccnc(Nc2ccc(N3CCOCC3)cc2)n1`, the growth was 44.7%.
As for `Cc1cccc(Cl)c1NC(=O)c1cnc(Nc2cc(N3CCOCC3)cc(S(C)(=O)=O)c2)s1`, the growth is 43.3%.
The result for `OCCNC(=S)Nc1ccc(-c2nc(N3C[C@H]4CC[C@@H](C3)O4)c3cccn3n2)cc1` reads 13%; that for `Cn1cnc(-c2cc3nccc(Oc4ccc(NC(=S)NC(=O)Cc5ccccc5)cc4F)c3s2)c1`, 85.3%.
With `C[C@@H](Nc1cc(F)cc(F)c1)c1cc(C(=O)N(C)C)cc2c(=O)cc(N3CCOCC3)oc12` the figure was 84%; with `Cc1cc2c(-c3nc4ccccn4c3NC34CC5CC(CC(C5)C3)C4)c(O)c(O)cc2c(O)c1-c1c(C)cc2c(-c3nc4ccccn4c3NC34CC5CC(CC(C5)C3)C4)c(O)c(O)cc2c1O`, 20%; with `CN(C[C@@H]1COCCO1)S(=O)(=O)Nc1ccc2ccc3ncc(-c4cnn(C)c4)cc3c(=O)c2c1`, 26%.
